Among all 350,000 compounds or so, about 990 (0.28%) were called active. Inconclusive results (about 2%) are left out. The sample holds actives, similar compounds and a random draw of the others, so the mix is not that of the screen. Values without a mark were called inactive. Calls follow the shape of the dose curve; as a rule, active = well fitted inhibition curve with a large enough effect; inconclusive = small, poorly fitted or top-dose-only effect; inactive = no such curve, though single readings can be large or run the other way.
target: Tyrosyl-DNA phosphodiesterase 1 (Homo sapiens) (UniProt Q9NUW8); assay: qHTS Assay for Inhibitors of Tyrosyl-DNA Phosphodiesterase (TDP1); settings: recombinant TDP1, AlphaScreen DNA substrate cleavage; series mostly up to 130 µM; activity change, negative = inhibition: at the top concentration; also: nearly all actives have a fitted effect of over 40% in size
Text: NIH Molecular Libraries Probe Production Network [MLPCN]
NIH Chemical Genomics Center [NCGC]
Assay Provider: Yves Pommier and Christophe Marchand, National Cancer Institute
Assay Title: qHTS Assay for Inhibitors of Tyrosyl-DNA Phosphodiesterase (TDP1); also: nearly all actives have a fitted effect of over 40% in size
Human tyrosyl-DNA phosphodiesterase I (Tdp1) is a rational anticancer target because this enzyme is involved in the repair of DNA lesions created by the trapping of human DNA topoisomerase I (Top1) following treatment by anticancer agents such as camptothecins. Recombinant Tdp1 was expressed and purified from E. coli in the laboratory (Anthony et al, Nucleic Acids Research, 2007, Vol. 35, 4474-4484). A Tdp1 DNA substrate bearing a 5' biotin and a 3' phospho-tyrosine was obtained by custom synthesis. This oligonucleotidic DNA substrate was subsequently coupled to a fluorescein isothiocyanate (FITC) group via the free amino group present on the phospho-tyrosine. Tdp1 was screened against the NCGC small molecule library using the AlphaScreen (AS) detection method in which a streptavidin donor AS bead is bound at the 5' end and an anti-FITC AS acceptor bead is bound at the 3' end of the DNA oligonucleotidic substrate. In the presence of Tdp1, the enzyme cleaves the tyrosine-FITC group, leaving a 3' end phosphate on the DNA substrate. This cleavage reaction results in a loss of signal in AS.
[1] 3 ul of buffer is dispensed in columns 3 & 4 as negative control (no enzyme and maximum signal),
[2] 3 ul of enzyme (1 nM final) is dispensed in columns 1,2, 5-48,
[3] 1 ul of substrate (15 nM final) is dispensed throughout the plate,
[4] 1 ul of AS donor/acceptor bead mix (10 ug/ml final) is dispensed throughout the plate
3 ul of Tdp1 enzyme is dispensed to 1536-well Kalypsys black solid bottom plates. Compounds and controls (23 nl) are transferred via Kalypsys Pin Tool. The plates are incubated for 15 min at room temperature, and then 1 ul of substrate is added to start the reaction. After 5 min incubation at room temperature, 1 ul of AS donor/acceptor bead mix is added and the plates are further incubated for 10 min at room temperature. The detection is then performed on a PerkinElmer Envision reader.
% is scaled to controls: 0 for no effect and ±100 for the full control effect; potency is read from the fitted curve at half-maximal effect.

Tyrosyl-DNA phosphodiesterase 1 (Homo sapiens), sequence (Q9NUW8 whole entry, looked up): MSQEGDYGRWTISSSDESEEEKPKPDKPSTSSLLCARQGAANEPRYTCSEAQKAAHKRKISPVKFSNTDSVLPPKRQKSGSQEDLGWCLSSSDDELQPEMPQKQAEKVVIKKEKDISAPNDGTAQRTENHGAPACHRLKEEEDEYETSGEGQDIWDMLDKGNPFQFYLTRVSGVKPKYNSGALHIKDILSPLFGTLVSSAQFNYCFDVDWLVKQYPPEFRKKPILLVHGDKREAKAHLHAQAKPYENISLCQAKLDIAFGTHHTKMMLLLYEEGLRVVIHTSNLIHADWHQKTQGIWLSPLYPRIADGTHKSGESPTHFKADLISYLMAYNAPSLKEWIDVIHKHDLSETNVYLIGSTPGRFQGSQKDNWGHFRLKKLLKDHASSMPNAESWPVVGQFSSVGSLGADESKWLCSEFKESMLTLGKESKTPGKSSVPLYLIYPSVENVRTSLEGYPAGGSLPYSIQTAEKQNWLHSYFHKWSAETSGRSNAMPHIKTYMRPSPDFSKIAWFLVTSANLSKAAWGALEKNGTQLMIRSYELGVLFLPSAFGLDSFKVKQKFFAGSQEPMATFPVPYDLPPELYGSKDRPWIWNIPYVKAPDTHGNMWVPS

| SMILES | activity change, negative = inhibition [%] | Potency |
| --- | --- | --- |
| CC(=O)c1ccc(S(=O)(=O)N(C)CCCC(=O)N(C)Cc2ccccc2F)cc1 | – | 79.4 µM (active) |
| O=S(=O)(c1cccc(C(F)(F)F)c1)N1CCN(c2nc(-c3cccs3)nc3ccccc23)CC1 | -0.0669 | – |
| CCc1cccc(C)c1N(C(=O)Cn1c(CO)nc2ccccc21)C(C)COC (stereo not given) | 4.37 | – |
| COC(=O)c1ccccc1S(=O)(=O)Nc1ccc(OC)cc1 | 4.45 | – |
| Cc1ccc2nc(-c3ccncc3)cc(C(=O)Nc3ccc4c(c3)OCCO4)c2c1 | -8.22 | – |
| COc1ccc(OC)c(CNC(=O)CCc2nc(-c3cccs3)no2)c1 | 0 | – |
| COC(=O)c1ccccc1NC(=O)c1ccc2c(=O)n3c(nc2c1)CCCCC3 | 5.06 | – |
| COc1ccc(-c2nc3sc(CCNC(=O)C(C)(C)C)c(C)n3n2)cc1 | 2.6 | – |
| O=Cc1ccc(OCc2cn3ccccc3n2)cc1 | -7.14 | – |
| O=C(COc1ccccc1Cl)Nc1ccc2nc(SCC(=O)N3CCCC3)sc2c1 | 3.65 | – |
| O=C(Cc1ccc([N+](=O)[O-])cc1)N/N=C/c1ccco1 | 0 | – |
| CC(C)NC(=O)C(=O)N/N=C/c1ccco1 | -10.5 | – |
| Oc1ccc(Cl)cc1C1C=C(c2ccc3c(c2)OCO3)NC(c2c(F)cccc2Cl)N1 (stereo not given) | 3.95 | – |
| CNS(=O)(=O)c1cccc(C(=O)OCC(=O)N2c3ccccc3NC(=O)C2(C)C)c1 | – | 31.6 µM (active) |
| COc1ccc(CCc2nc(-c3cccs3)no2)cc1 | – | 89.1 µM (active) |
| Cc1ccc(Nc2nc(N)nc(CN3CCN(Cc4ccccc4)CC3)n2)cc1Cl | 6.79 | – |
| Cc1ccc(-c2nn3c(=O)cc(CN4CCN(C(=O)Nc5cccc(C(F)(F)F)c5)CC4)nc3s2)cc1 | 8.11 | – |
| Cc1nnc(SCC(=O)Nc2ccc(S(=O)(=O)Nc3ccc(Cl)nn3)cc2)s1 | – | 39.8 µM (active) |
| COc1ccc(CCNc2ncnc3c2cnn3-c2ccc(C)cc2)cc1 | 2.6 | – |
| Cc1cc(C)cc(C(=O)NC2C(=O)N3C(C(=O)O)=C(CSc4nnc(C)s4)CSC23)c1 (stereo not given) | -8.05 | – |
| Cc1noc(C)c1-c1ccc2ncnc(NCc3ccc(F)c(F)c3)c2c1 | 0.294 | – |
| COc1cc(C(=O)NCCc2csc3nc(-c4ccccc4C)nn23)cc(OC)c1OC | 8.88 | – |
| O=C(Nc1ccc(F)cc1F)c1ccc2c(=O)n3c(nc2c1)CCCCC3 | 0 | – |
| COc1ccc(C(=O)Nc2cccc(C(=O)OCc3cc(=O)n4c5c(sc4n3)CCCC5)c2)cc1 | 1.25 | – |
| Cc1ccc2nc(-c3ccncc3)cc(C(=O)Nc3ccncc3)c2c1 | 4.27 | – |

| SMILES | activity change, negative = inhibition [%] | Potency |
| --- | --- | --- |
| Cc1cccc(N2CCN(C(=O)c3ccc4c(c3)CCN4S(=O)(=O)c3ccccc3)CC2)c1C | 6.98 | – |
| Cc1cc(C)c2nc(-c3ccco3)cc(C(=O)O)c2c1 | – | 3.55 µM (active) |
| COc1cccc(-n2c(N)cc(=O)nc2SCC(=O)Nc2cc(C)on2)c1 | 4.83 | – |
| CN(CCOc1ccccc1)C(=O)c1cc(COc2c(F)cccc2F)on1 | -0.184 | – |
| Cc1nn(C)cc1N1C(=O)c2cccc3c(N)ccc(c23)C1=O | 3.53 | – |
| Cc1cccc(Nc2nc(-c3ccccc3)cs2)n1 | 8 | – |
| Cc1csc(NC(=O)CSc2nc(=O)cc(N)n2-c2ccc(F)cc2)n1 | 0.637 | – |
| CC(C)c1ccc(C2CC(=O)N3CN(C4CCCCC4)CSC3=C2C#N)cc1 (stereo not given) | 4.65 | – |
| CCCCNC(=O)Cn1c(SCc2cccc(Cl)c2)nc2ccncc21 | 0.301 | – |
| Cc1ccc2nc(-c3ccc(O)cc3)c(Nc3ccc4c(c3)OCO4)n2c1 | 6.98 | – |
| O=C(NCc1ccccn1)c1ccc2nc(-c3ccco3)c(-c3ccco3)nc2c1 | – | 8.91 µM (active) |
| O=C1N/C(=C/c2cccn2-c2ccccc2)C(=O)N1c1cccc(Cl)c1 | 2.82 | – |
| O=C1CSc2ccc(C(=O)NCc3ccccn3)cc2N1 | 0.216 | – |
| Cc1ccc(-c2nc3ccccn3c2Nc2ccc(F)cc2)o1 | 4.27 | – |
| COc1ccc(N2C(=O)CSC23C(=O)N(Cc2cccc(F)c2)c2ccccc23)cc1Cl (stereo not given) | 5.63 | – |
| NC(=O)CSc1nnc(NC(=O)c2ccc(Br)o2)s1 | – | 56.2 µM (active) |
| CO[C@@]12[C@@H](COC(N)=O)C3=C(C(=O)C(C)=C(N)C3=O)N1C[C@@H]1N[C@@H]12 | – | 35.5 µM (active) |
| COc1cccc(Cn2c(SCc3ccc(C(=O)N4CCC(C)CC4)cc3)nc3ccncc32)c1 | 5.06 | – |
| COc1ccc(C2Nc3ccccc3C(=O)N2Cc2ccc(Cl)cc2)cc1COc1ccc(NC(C)=O)cc1 (stereo not given) | -0.0444 | – |
| Cc1ccnc2nc(C(=O)Nc3nnc(-c4ccccc4)o3)nn12 | – | 50.1 µM (active) |
| CCOC(=O)Cn1c(=O)n(-c2ccccc2OC)c2nc(-c3cccc(F)c3)nc(C(N)=O)c21 | 7.69 | – |
| CCOC(=O)c1ccc(NC(=O)c2c(NCc3cccc(OC)c3)sc3c2CCC3)cc1 | 7.58 | – |
| CCN1CCN(c2cc(C)c3cc(NC(=O)c4cc(Cl)ccc4OC)ccc3n2)CC1 | 5.88 | – |
| COc1cccc(NC(=O)C(=O)NCC(c2ccc3c(c2)OCO3)N2CCN(C)CC2)c1 (stereo not given) | 4.4 | – |
| Cc1nnc(SCC2=C(C(=O)O)N3C(=O)C(NC(=O)Cn4nc(C)c(Cl)c4C)C3SC2)s1 (stereo not given) | 0 | – |

Source: PubChem BioAssay AID485290 (National Center for Advancing Translational Sciences (NCATS), 2010)
